Screening results: PubChem BioAssay, NMMLSC
Sampled rows, rich in hits. Any-hit rate of the full collection: about 1.3%.
Efflux pump inh: blocks antifungal efflux pumps in multiplex yeast assay. S. cerevisiae Candida pump triplex, Nile Red efflux. inhibition, % at 10 µM. hit rate 0.44% among 330,000;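 active = plate passing quality check with inhibition over a set limit, or well fluorescence over plate mean plus 4 SD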;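 also: Nile Red retained in pooled yeast measured as flow cytometry median fluorescence; 0% = buffer negative control and 100% = Enniatin B positive control; higher means more Nile Red kept so more efflux inhibition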
LAP4-GFP MLPCN: modulators of TOR pathway LAP4-GFP in S. cerevisiae | AID 2023 | GFP response vs DMSO, % at 10 µM | S. cerevisiae LAP4-GFP multiplex, flow cytometry GFP, 3 h; median GFP as percent of DMSO wells | hit rate 0.34% among 320,000;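 active = GFP response vs DMSO above a set limit, about the screen mean plus 3 SD, cut at about 150% in these data; inconclusive = under 70 cell events counted for the yeast strain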
RPL19A TOR yeast: yeast TOR pathway RPL19A-GFP modulation. S. cerevisiae RPL19A-GFP strain, flow cytometry, 3 h; active compounds read low. percent response vs DMSO, % at 10 µM. hit rate 0.3% among 330,000. AID 2025;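 active = percent response vs DMSO below 50%; inconclusive = fewer than 70 events counted for the yeast strain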;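 also: median channel GFP fluorescence of the barcoded RPL19A-GFP strain; ratio of sample median GFP to plate DMSO average so 100% = DMSO; lower means less RPL19A-GFP as with rapamycin TOR inhibition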
CIT2 TOR yeast: alters CIT2-GFP fluorescence in TOR pathway yeast screen. S. cerevisiae CIT2-GFP strain, flow cytometry, 3 h; 100 means same as DMSO wells. GFP response vs DMSO, % at 10 µM. hit rate 0.065% among 320,000;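 active = GFP response relative to DMSO above a set limit, near the screen mean plus 3 SD, cut at about 150% in these data; inconclusive = Fewer than 70 cells measured for a yeast strain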;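 also: ratio of well median GFP fluorescence to mean of DMSO wells on the plate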
AGP1 TOR yeast: alters AGP1-GFP fluorescence in TOR pathway yeast screen; hit rate 0.02% among 320,000; S. cerevisiae AGP1-GFP multiplex flow cytometry, 3 h; GFP as percent of DMSO wells; AID 2066; GFP response vs DMSO, % at 10 µM;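 active = GFP response relative to DMSO above a set limit, near screen average plus 3 SD, cut at about 150% in these data; inconclusive = fewer than 70 cells counted for the yeast strain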;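 also: median GFP channel fluorescence of the gated AGP1 strain per well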
MEP2-GFP yeast: yeast TOR pathway MEP2-GFP modulation; GFP response vs DMSO, % at 10 µM; AID 2016; S. cerevisiae MEP2-GFP strain, flow cytometry GFP, 3 h; 100% = DMSO control level; hit rate 0.51% among 330,000;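 active = GFP response versus DMSO above a set limit, roughly screen mean plus 3 SD, cut at about 180% in these data; inconclusive = fewer than 70 cells counted for a yeast strain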;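 also: median GFP fluorescence of the barcode-gated MEP2-GFP cells per well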
LAP4 cherry2: second confirmation of modulators of TOR reporter LAP4-GFP in yeast; S. cerevisiae LAP4-GFP strain, flow cytometry GFP, 3 h; GFP response vs DMSO, % at 10 µM; hit rate 20% among 590; shares compounds with LAP4-GFP MLPCN;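 active = GFP signal as percent of the solvent control above about 150%, meaning raised reporter expression, limit read from the data; inconclusive = fewer than 70 cells counted in the well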;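 also: ratio of well median GFP fluorescence to plate DMSO mean so 100% = DMSO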
MEP2-GFP pick2: reconfirmed MEP2-GFP TOR pathway modulator in yeast; shares compounds with LAP4-GFP MLPCN; S. cerevisiae MEP2-GFP strain, flow cytometry GFP, 3 h; GFP response vs DMSO, % at 10 µM; hit rate 10% among 590; AID 2622;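 active = GFP signal above 150% of the solvent control wells, that is a rise of more than half; inconclusive = fewer than 70 yeast cells counted in the well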;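 also: median channel GFP fluorescence of all gated yeast cells per well; ratio of median GFP to plate DMSO average so 100% = DMSO level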
RPL19A GFP CP2: reconfirmed modulator of RPL19A-GFP TOR reporter in yeast; hit rate 3% among 590; GFP response vs DMSO, % at 10 µM; S. cerevisiae RPL19A-GFP strain, flow cytometry GFP, 3 h; active compounds read low; 100% means same as DMSO wells; shares compounds with LAP4-GFP MLPCN;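 active = under 65% GFP response relative to DMSO; inconclusive = yeast strain with under 70 measured events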;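 also: median GFP channel fluorescence per well over the all cells gate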
CIT2-GFP pick2: reconfirmed modulator of CIT2-GFP TOR reporter in yeast; hit rate 8% among 590; AID 2624; GFP response vs DMSO, % at 10 µM; shares compounds with LAP4-GFP MLPCN; S. cerevisiae CIT2-GFP strain, flow cytometry GFP, 3 h; DMSO control wells read 100%;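 active = GFP response vs DMSO above about 150%, limit read from the data; inconclusive = fewer than 70 events counted for a yeast strain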;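 also: median green fluorescence per well over all gated yeast cells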
AGP1-GFP pick2: reconfirmed modulator of AGP1-GFP TOR reporter in yeast; shares compounds with LAP4-GFP MLPCN; S. cerevisiae AGP1-GFP strain, flow cytometry GFP, 3 h; percent response vs DMSO, % at 10 µM; 590 tested, under 10 active;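 active = over 150 percent of DMSO response; inconclusive = yeast strain measured with under 70 events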;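 also: median GFP channel fluorescence over all cells without mother daughter split; sample median GFP divided by mean DMSO control so 100% equals DMSO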
s288c autofluor: yeast s288c autofluorescence artifact, counter-screen | 610 tested, under 10 active | fluorescence change (kMESF span) at 33 µM | shares compounds with LAP4-GFP MLPCN | S. cerevisiae s288c, 520 nm autofluorescence, flow cytometry, 3 h; active compounds read high; zero means same as solvent-only cells | AID 2757;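 active = fluorescence span over the dose series, or activity score, above about 33, limit read from the data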
Yeast autofl DR: TOR screen hit shows autofluorescence in yeast s288c. shares compounds with LAP4-GFP MLPCN. S. cerevisiae s288c parental, compound autofluorescence, flow cytometry, 3 h. fluorescence change (span) at 33 µM. 110 tested, under 10 active. AID 488829;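 active = fluorescence change span, or the activity score built from it, above 25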
TORC1 bypass gr: wildtype yeast growth loss with TORC1 bypass cells unaffected. shares compounds with LAP4-GFP MLPCN. S. cerevisiae BY4741 spot growth rating, 48-72 h; active compounds read low. growth rating (0-3) at 30 µM. 120 tested, under 10 active. AID 504456;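 active = growth rating at most 1 for wild type yeast while the TORC1 bypass strain still grows fully, rated 3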
* hit, by the source's call; ? = inconclusive; . = no result given.

SMILES | Efflux pump inh | LAP4-GFP MLPCN | RPL19A TOR yeast | CIT2 TOR yeast | AGP1 TOR yeast | MEP2-GFP yeast | LAP4 cherry2 | MEP2-GFP pick2 | RPL19A GFP CP2 | CIT2-GFP pick2 | AGP1-GFP pick2 | s288c autofluor | others
COc1ccc(C(=O)Nc2c(O)ccc3ccccc23)cc1 | 0 | 97 | 95 | 101 | 95 | 92 | . | . | . | . | . | .
Nc1nc(Nc2cccc(Cl)c2)nc(Nc2cccc(F)c2)c1[N+](=O)[O-] | . | . | . | . | . | . | . | . | . | . | . | . | Yeast autofl DR=0.16;TORC1 bypass gr=3
N#CC(C#N)=c1ccc2c(c1)N1C3=C(CCCC3)CC3CCCCC31N=2 (configuration not stated) | 0 | 108 | 102 | 107 | 104 | 111 | . | . | . | . | . | .
CCOC(=O)CS(=O)(=O)c1nc(-c2ccc(F)cc2)cc(C(F)(F)F)n1 | 0 | 172* | 94 | 81 | 88 | 104 | . | . | . | . | . | 0.51
COc1ccc(CN2C(=O)C(C)Nc3ncnc(N4CCOCC4)c32)cc1 (configuration not stated) | 0 | 109 | 107 | 110 | 111 | 105 | . | . | . | . | . | .
CCOC(=O)c1c(C)[nH]c(C)c1S(=O)(=O)N(C)CC(=O)NCc1cccc(Br)c1 | 0 | 114 | 60 | 88 | 27 | 877* | 98 | 102 | 101 | 103 | 101 | .
O=C1NC(=Nc2ccccc2Cl)S/C1=C\c1cccc([N+](=O)[O-])c1 | 0 | 152* | 89 | 79 | 71 | 82 | 142 | 98 | 92 | 121 | 83 | .
O=C(O)CC(=O)Nc1ccccc1 | 0 | . | 88 | 82 | 86 | 87 | . | . | . | . | . | .
CCC(=O)c1ccc(CCCCCC(=O)O)s1 | 0 | 114 | 111 | 110 | 108 | 98 | . | . | . | . | . | .
CN(C)/C=C1\C(=O)ON=C1c1ccccc1 | 0 | 91 | 98 | 98 | 97 | 102 | . | . | . | . | . | .
COc1ccc(NC(=O)c2ccco2)c(NC(=O)c2ccc([N+](=O)[O-])cc2)c1 | 0 | 66 | 109 | 91 | 93 | 93 | . | . | . | . | . | .
C#CCOCCOCCOCCNc1nc(N2CCN(C(=O)CCCCCCCCCCNC(=O)[C@@H](CCSC)n3cc(CCO)nn3)CC2)nc(N2CCN(C(=O)CCCCCCCCCCNC(=O)[C@H](CCCN=C(N)N)n3cc(C[C@@H](C)CC)nn3)CC2)n1 | 0 | 152* | 83 | 85 | 82 | 93 | 119 | 140 | 96 | 117 | 108 | .
O=C(Nc1nc(-c2ccccn2)cs1)C1COc2ccccc2O1 (configuration not stated) | 0 | 162* | 93 | 102 | 98 | 101 | 136 | 113 | 102 | 116 | 92 | 0.8 | Yeast autofl DR=3.5;TORC1 bypass gr=3
Cc1cc(Br)cn2cc(C(=O)O)nc12 | 0 | 103 | 101 | 101 | 102 | 100 | . | . | . | . | . | .
CC1CC1C(=O)OCc1cc(=O)n2cc(Br)ccc2n1 (configuration not stated) | 0 | 99 | 89 | 88 | 80 | 84 | . | . | . | . | . | .
C#CCOCCOCCOCCNc1nc(N2CCN(C(=O)[C@H](CCCCN)n3cc([C@@H](N)CC(C)C)nn3)CC2)nc(N2CCN(C(=O)[C@H](Cc3ccc(O)cc3)n3cc([C@@H](N)CC(C)C)nn3)CC2)n1 | 0 | 113 | 100 | 99 | 94 | 92 | . | . | . | . | . | .
Cc1cccc2c1NC(=O)/C2=C\C(=O)c1cccs1 | 0 | 185* | 88 | 77 | 82 | 90 | . | . | . | . | . | -0.11
COc1ccc(Nc2cc(C(=O)NCCCN3CCOCC3)c3ccccc3n2)cc1 | 0 | 94 | 99 | 96 | 95 | 103 | . | . | . | . | . | .
O=C(C#Cc1ccccc1)c1ccco1 | 0 | 153* | 88 | 77 | 101 | 128 | 156* | 165* | 85 | 128 | 118 | 0.61
Cc1ccc(CCNC(=O)CCS(=O)(=O)Cc2ccc(C)cc2)cc1 | 0 | 91 | 103 | 100 | 98 | 107 | . | . | . | . | . | .
COc1ccc(OC)c(S(=O)(=O)ON2C(=O)c3ccccc3C2=O)c1 | 0 | 182* | 101 | 80 | 78 | 87 | . | . | . | . | . | 18
COc1ccc(-c2cc(=O)c3ccccc3o2)cc1 | 0 | 105 | 93 | 89 | 79 | 96 | . | . | . | . | . | .
COc1ccc(-c2cc3cc(C(=O)O)ccn3c2C(=O)c2ccccc2)cc1 | 0 | 150* | 101 | 110 | 106 | 110 | . | . | . | . | . | 0
Cc1nn2c(-c3ccncc3)nnc2c2ccccc12 | 0 | 101 | 60 | 65 | 58 | 106 | 90 | 95 | 65* | 97 | 68 | 0.3 | Yeast autofl DR=0.36;TORC1 bypass gr=3
COc1ccccc1CNC(=O)C(=O)NCC1OCCCN1S(=O)(=O)c1ccc(F)cc1C (configuration not stated) | 0 | 83 | 97 | 87 | 95 | 84 | . | . | . | . | . | .
SMILES | Efflux pump inh | LAP4-GFP MLPCN | RPL19A TOR yeast | CIT2 TOR yeast | AGP1 TOR yeast | MEP2-GFP yeast | LAP4 cherry2 | MEP2-GFP pick2 | RPL19A GFP CP2 | CIT2-GFP pick2 | AGP1-GFP pick2 | s288c autofluor | others
COc1ccc(OC)c(NC(=O)c2csc(Cl)c2OC)c1 | 0 | 114 | 103 | 102 | 86 | 103 | . | . | . | . | . | .
CCC(C)N(C(=O)Cn1nnc(-c2ccc(Cl)cc2)n1)C1CCS(=O)(=O)C1 (configuration not stated) | 0 | 102 | 97 | 88 | 98 | 99 | . | . | . | . | . | .
CCOc1ccc(-c2nc(CS(=O)(=O)CC(=O)NCc3ccc(F)cc3)c(C)o2)cc1 | 0 | 181* | 86 | 138 | 138 | 177* | 102 | 101 | 97 | 102 | 101 | .
CC(=O)Nc1ncnc2c1c(-c1ccc(Cl)cc1)nn2C(C)(C)C | 0 | 146 | 64 | 55 | 85 | 88 | 113 | 107 | 59* | 68 | 79 | -0.91 | Yeast autofl DR=0.14;TORC1 bypass gr=3
CC(C)(C)c1ccc(C(=O)Nc2ccccc2NC(=O)c2ccco2)cc1 | 0 | 88 | 93 | 95 | 96 | 94 | . | . | . | . | . | .
CC(C)c1cc(-c2cc(C(=O)NCc3ccccc3)on2)nc(NCC2CC2)n1 | 0 | 144 | 91 | 63 | 80 | 92 | 117 | 103 | 96 | 109 | 100 | .
Cc1ccc(C(=O)O)cc1N=Cc1cc(Br)cc(Br)c1O | 0 | 180* | 80 | 62 | 79 | 90 | 166* | 166* | 71 | 139 | 105 | 0.7
